Most compounds without a hit are left out; they make up all but 5% or so of the library.
AHR activator: activators of human aryl hydrocarbon receptor | P35869 | AHR-responsive luciferase reporter cells, luminescence | activation, % at 5 µM | hit rate 2.5% among 320,000 | AID 2796; in the data active = activation above about 47%
SENP8 block-1: SENP8 protease inhibition; Q96LD8; purified SENP8, Z-RLRGG-aminoluciferin cleavage, luminescence; inhibition, % at 10 µM; hit rate 1.2% among 330,000; AID 2540; in the data active = inhibition above about 50%
SENP8 block-2: SENP8 (human) protease inhibition; hit rate 0.64% among 360,000; recombinant SENP8, Nedd8 substrate fluorescence; inhibition, % at 20 µM; Q96LD8; in the data active = inhibition mostly above about 40%, no sharp cut-off; inactive = mostly below about 27%
SENP6 inh: blocks the human protease SENP6. Q9GZR1. inhibition, % at 10 µM. Recombinant SENP6 catalytic domain, aminoluciferin luminescence. hit rate 1.8% among 330,000;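 active = inhibition above about 50% at the single tested dose, limit read from the data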
EBI2 antag: antagonists of human EBI2 receptor | P32249 | EBI2 beta-arrestin recruitment, luminescence, 7a,25-OHC stimulated | inhibition, % at 5 µM | hit rate 0.81% among 360,000; in the data active = inhibition above about 38%;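 note: enzyme fragment complementation signal reports receptor beta-arrestin coupling in cells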
SENP7 inh: inhibitors of human SENP7 protease | inhibition, % at 5 µM | Q9BQF6 | hit rate 1.5% among 330,000 | recombinant SENP7, Z-RLRGG-aminoluciferin luminescence, 40 min;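 active = inhibition above about 50% at the single test dose, limit read from the data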
AHR act confirm: confirmation of human aryl hydrocarbon receptor activators. shares compounds with AHR activator. hit rate 87% among 2,300. AID 2845. human cells, AHR-responsive luciferase reporter, luminescence. activation, % at 9 µM; in the data active = activation above about 49%;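 note: HepG2 hepatoma cells carrying a DRE-driven firefly luciferase reporter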
PXR act counter: PXR activation, counter-screen for AHR activators; cell-based PXR reporter, luciferase luminescence; shares compounds with AHR activator; activation, % at 11.6 µM; AID 434939; hit rate 88% among 2,300; in the data active = activation above about 11%;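 note: human hepatoma DPX-2 cells expressing full-length human PXR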
Large screens that a line does not name were inactive (follow-up assays come after a bar, where shown).

O=C(COc1ccccc1Cl)NNC(=O)c1ccc2nc[nH]c2c1	none
COc1ccccc1CNCc1ccc2c(c1)OCO2	none (no result: AHR activator, SENP8 block-1, SENP6 inh, SENP7 inh)
Cn1ncc(Cl)c1C(=O)Nc1ccc2c(c1)OCO2	AHR activator 123.2 | AHR act confirm 117.0 | PXR act counter 13.2
CC(=O)OCC(=O)C1(O)CCC2C3CCC4CC(O)CCC4(C)C3C(=O)CC21C (stereo unspecified)	none (no result: AHR activator, SENP8 block-1, SENP6 inh, SENP7 inh)
Cn1cccc1/C=N/n1c(-c2ccc(C(C)(C)C)cc2)n[nH]c1=S	AHR activator 125.7 | AHR act confirm 103.7 | PXR act counter 260.8
O=C(Nc1cccc(F)c1)c1ccc(Br)o1	AHR activator 120 | AHR act confirm 67 | PXR act counter 20
COc1ccccc1N1CCN(C(=O)Nc2cccc(Cl)c2)CC1	none
CCOC(=O)c1sc(Nc2nc3c(OC)cccc3s2)nc1C	AHR activator 84 | AHR act confirm 127 | PXR act counter 72
O=C(CSc1nc2ccccc2c2nc3ccccc3n12)NCc1ccco1	AHR activator 79.5 | AHR act confirm 49.8 | PXR act counter 47.8
CCCNC(=O)c1onc(CSc2ccc(F)cc2)c1C(=O)NCC1CC1	none
CCN1CCN(c2ncnc3sc(C(=O)Nc4ccccc4F)c(C)c23)CC1	AHR activator 128.3 | AHR act confirm 75.3 | PXR act counter 23.4
COCCCNC(=S)NNC(=O)c1cccnc1	AHR activator 108.2 | AHR act confirm inactive | PXR act counter inactive
Cn1cccc1/C=C1\SC(=S)N(NC(=O)c2ccccc2Cl)C1=O	none (no result: SENP8 block-1, SENP6 inh, SENP7 inh)
Cc1ccc(Nc2ncccc2C(N)=O)cc1	AHR activator 151 | AHR act confirm 133
COc1ccc(C(=O)NC(=O)Nc2ncccc2C)cc1	none
COc1ccc(NS(=O)(=O)c2cccc(C(=O)NN=C(C)c3ccco3)c2)cc1	none
COc1cc(C#Cc2c(-c3cncn3C)n(C)c3ccc(-c4ccc5cc[nH]c5c4)cc23)cc(OC)c1	AHR activator 105.7 | AHR act confirm 82.5 | PXR act counter 23.1
Cc1ccc(S(=O)(=O)N2CCN(C(=O)CSc3ncn[nH]3)CC2)c(C)c1	none
COC(=O)c1sccc1-c1ccc(C(=O)Nc2cccc(Cl)c2)o1	AHR activator 103.7 | AHR act confirm 73.9 | PXR act counter 24.7
N/C(=N\OC(=O)c1cc(Br)ccc1Cl)c1ccccn1	AHR activator 108.3 | AHR act confirm 61.3 | PXR act counter 12.3
CC(=O)Nc1cccc(C(=O)/C=C/c2ccc(N(C)C)cc2)c1	EBI2 antag 43.5
O=C(Nc1nccs1)c1cc2c(s1)-c1ccccc1OC2	AHR activator 150.0 | AHR act confirm 114.8 | PXR act counter 20.3
CN(C)S(=O)(=O)Oc1cccc(C(=O)Nc2ccc([N+](=O)[O-])cc2)c1	none
O=C(NCc1ccccc1)[C@@H]1C[C@H]1[C@@H](NP(=O)(c1ccccc1)c1ccccc1)c1ccccc1	none
O=[N+]([O-])c1ccc(Cl)cc1CNc1ccc(F)c(F)c1	AHR activator 106.4 | AHR act confirm 80.0 | PXR act counter 20.0
O=C(CN1C2=NCCN2c2ccccc21)c1ccc(Br)cc1	AHR activator 112 | AHR act confirm 71 | PXR act counter 21
CNC(=O)c1ccccc1Nc1ccc(SC(F)F)cc1	AHR activator 113 | AHR act confirm 97 | PXR act counter 23
C/C(=N\Nc1cc(N2CCOCC2)ncn1)c1ccccc1	AHR activator 89.4 | AHR act confirm inactive | PXR act counter 49.6
Cc1ccccc1NC(=O)CN1C(=O)CSc2ccc(S(=O)(=O)N3CCCCC3)cc21	none
COc1cc2ccccc2cc1C(=O)Nc1ccc(C)cc1	AHR activator 83.2 | AHR act confirm 92.1
Cc1cccc(-c2ocnc2C(=O)N2CCN(C(=O)c3cccs3)CC2)c1	none
CCc1c(C)sc(NC(=S)N2CC(C)OC(C)C2)c1C(=O)OC (stereo unspecified)	none
CC1Oc2ccccc2OC1C(=O)Nc1nccs1 (stereo unspecified)	AHR activator 79.7 | AHR act confirm 105.3 | PXR act counter 10.2
CCn1c(O)c(N=NC(=O)CNC(=O)c2ccco2)c2ccccc21	none
COc1cc(C)c(S(=O)(=O)NCc2cccnc2)cc1C	none
O=C(Nc1ccc(N2CCN(C(=O)c3ccco3)CC2)c(Cl)c1)c1cc2ccccc2o1	none
CC(C)(C)c1ccc(OCCCC(=O)Nc2ccc(S(N)(=O)=O)cc2)cc1	none
CCCc1c(-c2ccc(Cl)cc2)ncn1Cc1cccc(-c2ccccc2)c1	none (no result: AHR activator, SENP8 block-1, SENP6 inh, SENP7 inh)
Cc1c(C(=O)Nc2ccc3c(c2)OCCO3)cnn1C	none
CS(=O)(=O)Nc1ccc(C(=O)Nc2ccc(S(=O)(=O)N3CCCC3)cc2)cc1	none
Cc1ccc(-c2noc(-c3cc4ccccc4oc3=O)n2)cc1	none
Cc1cc(C(=O)Nc2cccnc2)no1	none
CCn1ncc(Br)c1C(=O)Nc1ccccc1C(F)(F)F	AHR activator 88.2 | AHR act confirm 91.9 | PXR act counter 23.4
COc1cccc(N=c2oc3ccccc3cc2-c2nc3ccccc3[nH]2)c1	AHR activator 92 | AHR act confirm 132 | PXR act counter 23
O=C(O)C(Cc1ccc(O)cc1)N1C(=O)c2ccccc2C1=O (stereo unspecified)	none
Cc1ccc2c(c1)cc(C(=O)N[C@@H](Cc1ccccc1)C(=O)O)n2C	none (no result: AHR activator)
CN(C)C(=C(C#N)C#N)N1CCN(c2ccc(Cl)cc2)CC1	AHR activator 68
N=c1n(CCN2CCOCC2)c2ccccc2n1CC(=O)c1cccc([N+](=O)[O-])c1	AHR activator 134 | AHR act confirm 148 | PXR act counter 87
CCOc1ccc2nc(/N=C/c3c(C)[nH]n(-c4ccc(C)cc4)c3=O)sc2c1	AHR activator 89 | AHR act confirm 67 | PXR act counter 22
CCN(CC)c1ccc(/C=N/NC(=O)C2CC2)cc1	AHR activator 85.3 | AHR act confirm 76.7 | PXR act counter 44.2
COc1ccccc1C(=O)Nc1ccc2c3c(cccc13)CC2	AHR activator 83.0 | AHR act confirm inactive | PXR act counter 84.8
O=C(COC(=O)c1n[nH]c2ccccc12)NCCc1ccccc1	AHR activator 98 | AHR act confirm 91 | PXR act counter 19
Cc1ccc(NC(=O)c2ccsc2)cc1NS(C)(=O)=O	AHR activator 83.8 | AHR act confirm 94.9 | PXR act counter 32.7

Compound activity as filed in PubChem.
